# Screen size: about 2,300 compounds; about 330 (14%) showed activity. A selection follows. Unmarked numbers belong to inactive results.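 The calls were made as follows: active = median modified Z-score above 1.96; inactive = 1.96 or below.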
# Test system: HepG2 Srxn1-GFP reporter cells (+30 nM CDDO-Me)
# Test: Srxn1-GFP intensity median modified Z-score relative to plate median; higher = stronger NRF2 / oxidative stress reporter activation, active = hit call of the paper
# Details: 10 µM; exposure time: 24h
# Procedure, shortened: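 Compound at 10 μM was applied with an NRF2 activator at 30 nM to HepG2 Srxn1-GFP BAC reporter cells for 24 h, in DMSO at no more than 0.1%, using three replicate 96-well plates seeded at 20,000 cells per well. Fixed, Hoechst-stained cells were imaged confocally and cytoplasmic GFP was scored for each cell, with images under 100 cells left out. The figure reported is the replicate median of the per-plate modified Z-score of GFP intensity. Scaling relied on 1.4826 × median absolute deviation.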
row,Compound,Srxn1-GFP intensity median modified Z-score
1,COC(=O)[C@H]1[C@H]2C[C@@H]3c4[nH]c5cc(OC)ccc5c4CCN3C[C@H]2C[C@@H](OC(=O)c2cc(OC)c(OC)c(OC)c2)[C@@H]1OC [euspeclibcmpd2385],6.53 (active)
2,CC(=O)COc1ccc2c(C)cc(=O)oc2c1,1.43
3,COC(=O)C[C@H]1C(C)(C)[C@@H](OC(C)=O)C2CC3C4CC(=O)O[C@@H](c5ccoc5)[C@]4(C)CCC3[C@@]1(C)C2=O (stereo not given in full) [euspeclibcmpd1596],1.31
4,COc1ccc(-c2cc(=O)c3c(OC)c(OC)c(OC)c(OC)c3o2)cc1OC [euspeclibcmpd1435],1.9
5,CN=C(NC#N)NCCSCc1[nH]cnc1C [euspeclibcmpd338],3.04 (active)
6,CCN1CCN(C(=O)NC(C(=O)NC2C(=O)N3C(C(=O)O)=C(CSc4nnnn4C)CSC23)c2ccc(O)cc2)C(=O)C1=O (stereo not given) [euspeclibcmpd431],-0.443
7,Cc1c(S(=O)(=O)O)oc2c1C(=O)C(=O)c1c-2ccc2c1CCCC2(C)C [euspeclibcmpd2216],0
8,CC(=O)Nc1cccc(O)c1 [euspeclibcmpd1259],-0.0594
9,O=C1CCc2ccc(OCCCCN3CCN(c4cccc(Cl)c4Cl)CC3)cc2N1 [euspeclibcmpd879],0.292
10,NC(Cc1cc(I)c(Oc2cc(I)c(O)c(I)c2)c(I)c1)C(=O)O (stereo not given) [euspeclibcmpd345],-0.572
11,CC(NC(CCc1ccccc1)C(=O)O)C(=O)N1Cc2ccccc2CC1C(=O)O (stereo not given) [euspeclibcmpd841],-0.626
12,CCc1oc2ccccc2c1C(=O)c1cc(Br)c(O)c(Br)c1 [euspeclibcmpd888],2.7 (active)
13,COc1cc(-c2coc3cc(O)c(OC)c(O)c3c2=O)cc(O)c1OC [euspeclibcmpd1394],1.24
14,CC(=O)c1ccc(O[C@@H]2O[C@H](CO)[C@H](O)[C@H](O)[C@H]2O)cc1,1.43
15,Cc1ccsc1C=CC1=NCCCN1C [euspeclibcmpd638],0.449
16,Nc1ccc(S(N)(=O)=O)cc1 [euspeclibcmpd1042],-0.418
17,Clc1ccc(C(Cn2ccnc2)OCc2ccsc2Cl)c(Cl)c1 (stereo not given) [euspeclibcmpd1174],15.7 (active)
18,COC(=O)C1OC(=O)C2OC23[C@@]1(C)CCC1[C@]2(C)C(C[C@@H](O)[C@]13C)C(C)(C)[C@H](OC(C)=O)C[C@@H]2OC(C)=O (stereo not given in full) [euspeclibcmpd2102],-0.135
19,Oc1ccc2c(c1)OC[C@]1(O)C=c3cc(O)c(O)cc3=C21 [euspeclibcmpd1461],-0.856
20,CC(C)(C)NC[C@@H](O)COc1nsnc1N1CCOCC1 [euspeclibcmpd295],-0.119

# — the supplement of paper PMC10498489
